TDP1 cell CPT = growth inhibition of DT40 Tdp1-/-;hTDP1 cells with camptothecin (screen for TDP1 inhibitors). chicken DT40 Tdp1-/-;hTDP1 cells + 20 nM CPT, ATP luminescence, 48 h. Potency, µM (highest dose often 46.2 µM), most hits filed as inhibitors. 420,000 tested, 12% active; further: nearly all actives have a fitted effect of over 55% in size
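Chicken DT40 Tdp1-/- cells complemented with human TDP1, 400 cells/well, exposed to compounds plus 20 nM camptothecin for at least 48 h at 37 C; viability read as ATP content by CellTiter-Glo luminescence.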
DT40 TDP1 no CPT = qHTS for Inhibitors of human tyrosyl-DNA phosphodiesterase 1 (TDP1): qHTS in cells in absence of CPT; DT40 Tdp1-/- hTDP1 cells, no CPT, ATP luminescence, 48 h; Potency, µM (doses to about 46.2 µM), usual class: inhibitors; 420,000 tested, 15% active; further: nearly all actives have a fitted effect of over 55% in size
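Cells were dispensed at 400 per well, compounds added by pin tool, plates incubated ≥48 hr at 37 °C, then CellTiter-Glo added for 30 min at room temperature before luminescence reading. Line: DT40 Tdp1-/- complemented with hTDP1; camptothecin omitted.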
DRD3 agonist = D3 dopamine receptor (human) agonism. P35462. D3R DiscoveRx beta-arrestin cells, luminescence, 90 min. max activation, %. 410,000 tested, 0.58% active. AID 652048; in the data active means max activation above about 30%
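Cells at 1500/well, incubated overnight, then treated with pinned compounds (dopamine as control) for 90 min at 37 degrees C. DiscoveRx reagent added for 30 - 60 minutes at room temperature; luminescence read.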
ClpP mod = qHTS Assay for Activators of ClpP; ATP-dependent Clp protease proteolytic subunit (Bacillus subtilis (strain 168)), P80244; purified B. subtilis ClpP, FRET peptide cleavage, 20 min; Potency, µM (top dose mostly 57.5 µM); 340,000 tested, 1.9% active; active means well fitted falling curve with a large enough effect; inconclusive means small, poorly fitted or top-dose-only effect; inactive means no such curve, though single readings can be large or run the other way; further: the source files actives as falling curves though it sought activators and does not explain the sign; nearly all actives have a fitted effect of over 65% in size
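FRET quenching reversal measured ClpP activation: 10 microg/mL B. subtilis ClpP at pH 8 with the FRET-FV decapeptide, read at 430 nm after 320 nm excitation. The 20-min minus 0-min signal was scaled between DMSO/no-enzyme wells and ADEP (5.8 microM final).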
IL-1B inflam inh = inflammasome signaling inhibition, IL-1 beta readout | THP-1 LPS/ATP IL-1B secretion, AlphaLISA, 16 h; hits give low values | activity change, % at 57.5 µM | 360,000 tested, 4.7% active | AID 743279; in the data active means activity change below about -50%; inconclusive means mostly about -30% to -49%
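THP-1 cells pretreated 1 hr with compounds (up to 57.5 uM final), then stimulated with LPS (250 ng/mL final) plus ATP (1.25 mM final); secreted IL-1B measured by AlphaLISA after 16 hr, decreased signal indicating inhibition.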
D3 antag = D3 dopamine receptor (human) antagonism. 360,000 tested, 2.5% active. P35462. AID 652054. D3R cells, DiscoveRx beta-arrestin luminescence, antagonist mode; hits give low values. max response, negative = inhibition, %; in the data active means max response below about -50%; inconclusive means no clear call, values can overlap the other calls
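Cells plated overnight at 1500 cells/well, then exposed to library compounds with dopamine controls for 90 minutes at 37 degrees C. DiscoveRx reagent added for 30–60 minutes at room temperature; luminescence read, quantitative HTS format.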
A number is an active result; n = inactive; u = inconclusive; x = no result shown; ! = not confirmed by another sample. Sampled rows, rich in hits. Any-hit rate of the full collection: about 21%. Unless noted, the call rests on the fitted dose curve; in most records, active means well fitted inhibition curve with a large enough effect; inconclusive means small, poorly fitted or top-dose-only effect; inactive means flat fitted curve, though single readings scatter.

SMILES	TDP1 cell CPT	DT40 TDP1 no CPT	DRD3 agonist	ClpP mod	IL-1B inflam inh	D3 antag
CCC(C)C(NC(=O)C1CCC(C)CC1)C(=O)Nc1ccc(OC)cc1OC (stereo not drawn)	u	n	n	n	n	n
CC(C)CN(C(=O)COC(=O)c1c2c(nc3ccccc13)CCC2)c1c(N)n(Cc2ccccc2)c(=O)[nH]c1=O	u	u	n	n	-51	n
Cc1ccc(NS(=O)(=O)c2cccc(C(=O)NCC3CCCO3)c2)cc1 (stereo not drawn)	n	u	n	n	n	n
COc1cccc2c(=O)c(C/C=C(/C)Cl)c(C)[nH]c12	n	u	n	16µM	n	n
O=C(CC(=O)Nc1cccc(Cl)c1)N/N=C\c1ccccc1	u	0.29µM	n	n	n	n
COC(=O)C1(C(=O)OC)CCCCN(S(=O)(=O)c2ccc(C)cc2)CCC1	u	21µM	n	n	n	n
O=C(Cn1c(-c2cccs2)cc2ccccc21)NCCCN1CCN(c2cccc(Cl)c2)CC1	u	16µM	n	25µM	x	x
COc1cc(COc2ccc3c(C)c(Cc4ccccc4)c(=O)oc3c2)cc(OC)c1OC	u	u	n	n	n	n
COc1cc(OC)c(C(=O)OCC(=O)Nc2nnc(-c3ccccc3)o2)cc1OC	n	n	n	n	n	n
Cc1ccc(Sc2ccc(N3CCCC(C(=O)Nc4ccc(F)cc4)C3)nn2)cc1 (stereo not drawn)	u	u	n	n	x	x
S=C(Nc1ccc(CN2CCCCC2)cc1)Nc1cccc(Cl)c1Cl	u	18µM	n	n	n	-76
O=C(c1ccc([N+](=O)[O-])cc1)N1CCN(C(=O)c2ccco2)CC1	n	n	n	x	n	n
COc1ccc(NC(=O)C2CCN(c3cc(-c4ccccc4)nc4ncnn34)CC2)cc1OC	18µM	23µM	55	n	-58	n
CN(C)CCCN(C(=O)c1ccc(S(=O)(=O)N2CCc3ccccc3C2)cc1)c1nc2c(F)cc(F)cc2s1	u	u	n	x	u	n
COc1ccc(C(=O)OC(C)C(=O)Nc2cc(C(F)(F)F)ccc2Cl)c(OC)c1OC (stereo not drawn)	5.8µM	16µM	n	n	n	n
CCOc1c(Cl)cc(C(=O)NCCN2CCCCC2)cc1Cl	n	n	n	n	n	-73
CCN(CC)CCOc1ccc2c(c1)C(=O)c1cc(OCCN(CC)CC)ccc1-2	15µM	10µM	n	x	x	x
C=CCN1C(=O)c2ccc(C(=O)N3CCN(S(=O)(=O)c4cc(C)ccc4C)CC3)cc2C1=O	n	n	n	n	n	n
O=C1/C(=C/c2cccnc2)SC(=S)N1c1ccccc1	n	n	n	n	n	n
O=C(Nc1nccs1)[C@@H]1CC=C[C@@H]2CCN(Cc3ccc(Cl)c(Cl)c3)C(=O)[C@@H]21	u	u	x	n	x	x
CCCN(C(=O)CCn1cnc2onc(-c3ccc(F)cc3)c2c1=O)c1ccccc1C	18.4µM	16.4µM	n	n	x	x
C=CCc1ccccc1OCC(O)CN(C(C)C)C(C)C (stereo not drawn)	n	23µM	n	n	n	n
O=[N+]([O-])c1cccc(COc2ccc(CN3CCCC3)cc2)c1	u	u	n	n	n	u
Cc1ccc2nc(SCC(=O)N3N=C(c4cccs4)CC3c3ccc(F)cc3)nc(=O)n2c1 (stereo not drawn)	n	u	n	n	u	n
COCCCn1c(SCc2nnc(-c3ccccc3)o2)nc2sc3c(c2c1=O)CCC3	u	u	n	n	n	n
SMILES	TDP1 cell CPT	DT40 TDP1 no CPT	DRD3 agonist	ClpP mod	IL-1B inflam inh	D3 antag
COc1ccc(-c2ccc(C)cc2)cc1[C@H]1[C@H]2C=CC[C@@H](C)[C@@H]2C(=O)N1Cc1ccccc1	u	u	n	n	n	n
O=C1C(Cl)=C(NS(=O)(=O)c2ccc([N+](=O)[O-])cc2)C(=O)c2ccccc21	10.3µM	8.2µM	n	x	-102.4	u
Cc1ccc(-n2c(SCC(=O)NCc3ccccc3)nc3c([nH]c4ccccc43)c2=O)cc1	u	n	n	n	x	x
COc1ccc(OC)c(-c2cc(C(=O)Nc3ccccc3C(N)=O)c3ccccc3n2)c1	20.6µM	8.2µM	n	n	n	n
CCN(CC)C(=O)Cn1c(=O)n(CCc2ccccc2)c(=O)c2ccccc21	u	u	n	n	x	x
Cc1nn(S(=O)(=O)c2ccc(F)cc2)c(C)c1S(=O)(=O)N1CCCCCC1	n	n	n	n	x	x
CCc1ccc(CNC(=O)c2ccc(-n3c(C)cc4c3CCC(C)C4)cc2)cc1 (stereo not drawn)	16µM	21µM	n	n	x	x
Cc1ccc2nc(N(Cc3cccnc3)C(=O)COc3ccccc3)sc2c1	u	n	n	n	x	x
Cc1cccc2nc(-c3ccco3)c(Nc3ccccc3)n12	u	u	n	n	n	n
CCOC(=O)c1c(NC(=O)COC(=O)c2cc(OC)c(OC)cc2[N+](=O)[O-])sc(C)c1CC	u	15µM	n	n	n	n
CC(C(c1ccc2c(c1)OCO2)c1c(N)n(C)c(=O)n(C)c1=O)[N+](=O)[O-] (stereo not drawn)	u	16.4µM	n	n	n	n
Cc1ccc(CNC(=O)c2c(-c3ccccc3)sc3ccccc23)o1	u	16µM	n	n	n	n
CC(C)[C@H](NC(=O)c1ccccc1)C(=O)Nc1ccc2c(c1)OCO2	n	n	n	n	n	n
CCOc1ccccc1NC(=O)C1CCN(S(=O)(=O)c2ccccc2)CC1	n	n	n	n	x	x
N#Cc1ccc(-c2nc3ccc(Cl)cn3c2Cc2cccc(F)c2)cc1	u	u	n	n	n	n
CN(CC(=O)Nc1ccccc1Br)CC(=O)Nc1ccccc1C(F)(F)F	n	n	n	x	n	n
COc1ccc(/C=C(\NC(=O)c2ccco2)C(=O)N2CCCCC2)cc1	n	n	n	x	n	n
CN(C)CCN(C(=O)c1cccc2ccccc12)c1nc2cc3c(cc2s1)OCO3	u	u	n	n	-91	n
CC(C)(C)n1nnnc1C(c1cccnc1)N1CCN(c2cccc(C(F)(F)F)c2)CC1 (stereo not drawn)	18µM	21µM	n	n	n	n
Clc1nc(Nc2ccccc2)nc(Nc2ccccc2)n1	n	n	n	31.6µM	-99.9	n
O=C(C1CCCCC1)N1CCC(CO)(Cc2ccccc2Cl)CC1	u	20.6µM	n	n	u	n
O=C(Nc1ccccc1)N1CCCC2(CCN(C(=O)c3cnccn3)CC2)C1	n	n	x	x	x	x
COC(=O)c1sc2ccccc2c1-n1cccc1C(=O)C(=O)Nc1ccc(Cl)cc1	u	u	n	14µM	n	u
O=C(NCc1ccc(F)cc1)C(=O)Nc1nc(C23CC4CC(CC(C4)C2)C3)cs1	u	u	n	n	n	n
Cc1cccc(OCCCC(=O)O)c1	n	n	n	n	n	n
